# Assay results: PubChem BioAssay
# The source made the active and inactive calls.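 Rule for the calls, unless noted: active = fluorescence slope higher than the sample average by over 3 SD (cut at about -0.22 in these data, passing the limit was not always enough); inactive = the rest.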
# Key:
# [1] = inhibitors of TNFa-induced NFkB p65 translocation, primary screen, imaging, HUVEC, MLSMR starter and 10KST1 sets (AID 438;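 active = inhibition above 20% together with a positive visual image hit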;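 note: compound added about 3h40 before a 20 min TNFalpha stimulation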;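 for inhibition: signal is the nuclear over cytoplasmic p65 intensity ratio per well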); settings: HUVEC TNFa-induced p65 nuclear translocation; cell count: measured here: nuclei count (cytotoxicity indicator), at 2.08 µM; inhibition: at 2 µM, stronger effect = higher value, 0% TNFa-plus-vehicle, 100% no-TNFa wells
# [2] = inhibitors of mutant huntingtin aggregation, primary screen, imaging, exon1htt(103Q)mCFP cells, high-content imaging (AID 483;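 active = visual image review flags a hit and inhibition of aggregation exceeds 20%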;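 note: compound exposure lasted 3 days before fixation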;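 for nuclei count: percent of the per-plate median nuclei count of sample wells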); settings: exon1htt(103Q)mCFP cell line, aggregate imaging, at 2 µM; inhibition of aggregation: stronger effect = higher value; nuclei count: measured here: cell count, toxicity
# [3] = inhibitors of E-selectin induction by TNFa, primary screen, imaging, HUVEC, immunofluorescence, MLSMR starter and 10KST1 sets (AID 487;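 active = visually confirmed hit in the image check and inhibition above 20%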;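 for inhibition: signal is fraction of cell area covered by stained E-selectin grains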;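 for nuclei count: 100% = median nuclei count of all wells on the same plate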); settings: HUVEC TNFalpha-induced E-selectin immunofluorescence imaging, at 2 µM; inhibition: stronger effect = higher value; nuclei count: measured here: cell number, toxicity
# [4] = target: Voltage-gated potassium channel subunit beta-2 (Rattus norvegicus) (UniProt P62483); experiment: KvBeta enzyme negative modulators, primary screen, biochemical, NADPH fluorescence (AID 622); settings: recombinant KvBeta, 4-cyanobenzaldehyde reduction, at 10 µM, stronger effect = higher value;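 note: slope of raw intensity against log time taken from 70 to 1610 s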
# Chain of Voltage-gated potassium channel subunit beta-2 (Rattus norvegicus) (P62483 whole entry, looked up): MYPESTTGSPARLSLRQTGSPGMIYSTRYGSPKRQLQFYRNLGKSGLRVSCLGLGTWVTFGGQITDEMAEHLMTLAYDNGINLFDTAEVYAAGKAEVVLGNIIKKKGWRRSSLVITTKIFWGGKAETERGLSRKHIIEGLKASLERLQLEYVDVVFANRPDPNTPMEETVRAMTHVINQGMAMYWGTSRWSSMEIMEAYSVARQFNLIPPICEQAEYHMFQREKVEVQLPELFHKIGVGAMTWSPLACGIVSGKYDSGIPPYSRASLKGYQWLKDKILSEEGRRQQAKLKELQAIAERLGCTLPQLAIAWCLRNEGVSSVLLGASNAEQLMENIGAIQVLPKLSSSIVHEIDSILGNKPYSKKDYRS
# [5] = target: Voltage-gated potassium channel subunit beta-2 (Rattus norvegicus) (UniProt P62483); experiment: KvBeta positive modulators, primary screen, biochemical, NADPH fluorescence (AID 623;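 active = NADPH fluorescence slope more negative than the mean of all samples by about 3 SD, 99.7% confidence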;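 note: fluorescence intensity change per second fitted from 20 to 320 s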); settings: Recombinant KvBeta, NADPH fluorescence decrease slope, 10 min; at 10 µM; stronger effect = lower value
# [6] = target: Alpha-2C adrenergic receptor (Homo sapiens) (UniProt P18825); experiment: modulators of alpha2C/GIRK thallium flux, primary screen, cell-based, HEK293 alpha2C/GIRK1/2 (AID 624;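 active = fluorescence slope after compound addition differing from the mean of all screened samples at 99.7% confidence, in either direction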;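 note: slope of fluorescence ratio to pre-addition baseline per second over 15 to 24 s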); settings: thallium flux BTC fluorescence, at 10 µM, actives lie on both sides
# Chain of Alpha-2C adrenergic receptor (Homo sapiens) (P18825 whole entry, looked up): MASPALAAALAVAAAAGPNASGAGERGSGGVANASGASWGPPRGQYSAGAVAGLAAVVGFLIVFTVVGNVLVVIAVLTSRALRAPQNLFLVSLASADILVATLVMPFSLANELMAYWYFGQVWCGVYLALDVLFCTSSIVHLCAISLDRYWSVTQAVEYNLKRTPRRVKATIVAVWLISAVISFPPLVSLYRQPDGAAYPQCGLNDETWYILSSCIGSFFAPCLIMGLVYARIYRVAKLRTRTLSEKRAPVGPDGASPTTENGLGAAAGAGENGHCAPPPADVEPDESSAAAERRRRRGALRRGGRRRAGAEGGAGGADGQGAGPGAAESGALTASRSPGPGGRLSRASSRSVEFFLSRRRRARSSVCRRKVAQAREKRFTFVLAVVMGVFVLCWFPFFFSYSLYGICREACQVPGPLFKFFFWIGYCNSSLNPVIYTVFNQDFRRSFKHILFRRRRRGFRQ
# [7] = inhibitors of Sendai virus-induced IRF3 signaling, primary screen, TLR/RLR signaling modifier project, cell-based, Sendai virus stimulus, luciferase, 10K MLSCN set (AID 602276;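 active = inhibition at or above 50% at 10 µM; inactive = inhibition below 50%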;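 note: firefly luciferase from ISG56 promoter only with Renilla not read in this screen; 0% = Sendai virus plus DMSO and 100% = medium plus DMSO without virus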); settings: HEK293 RL24 IRF3 luciferase reporter, at 10 µM, stronger effect = higher value
# [8] = inhibitors of poly I:C-induced TLR3 signaling, primary screen, cell-based, poly I:C stimulus, luciferase, 10K MLSCN set (AID 602277;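 active = inhibition of the reporter signal at or above 50%; inactive = inhibition below 50%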); settings: HEK293-TLR3 RL24 IRF3 luciferase reporter, at 10 µM, stronger effect = higher value
SMILES,cell count [1],inhibition [1],inhibition of aggregation [2],nuclei count [2] [%],inhibition [3],nuclei count [3] [%],fluorescence slope [4],NADPH fluorescence slope [5],slope [6],inhibition [7],inhibition [8]
N#C/C(=C(/O)CN1CCOCC1)c1nc2ccccc2s1,794,2.1% (inactive),-5.9% (inactive),104,-126% (inactive),129,-0.452 (inactive),4.4e-05 (inactive),0.00349 (inactive),-15.8% (inactive),-1.7% (inactive)
O=C(CCOc1ccccc1)NCc1ccccc1,729,-17.6% (inactive),-3.7% (inactive),97.3,12.7% (inactive),114,-0.559 (inactive),7.4e-05 (inactive),0.00548 (inactive),11.5% (inactive),12.3% (inactive)
CCCCn1c(CNC(=O)CCC)nc2ccccc21,635,3.9% (inactive),-10.7% (inactive),124,-30.1% (inactive),116,-0.565 (inactive),-4.3e-05 (inactive),0.00641 (inactive),5.22% (inactive),31.7% (inactive)
Cc1ccc(NC2=NCC(=O)N2c2ccc3c(c2)OCCO3)c(C)c1,463,-14.4% (inactive),-2.6% (inactive),116,-20.7% (inactive),97.3,-0.498 (inactive),-3.6e-05 (inactive),0.00458 (inactive),5.69% (inactive),7.01% (inactive)
CN(C)c1ccnc(NCc2ccccc2)c1C#N,286,2.1% (inactive),19% (inactive),72.9,-62% (inactive),112,-0.411 (inactive),-3.6e-05 (inactive),0.00526 (inactive),-8.5% (inactive),-26.6% (inactive)
O=S(=O)(Nc1ccc2c(c1)OCO2)c1ccc(Br)s1,285,-5.5% (inactive),14.8% (inactive),92.9,8.4% (inactive),95.6,-0.31 (inactive),1.5e-05 (inactive),0.00308 (inactive),0.155% (inactive),-19.3% (inactive)
Cc1cc(C(=O)CSc2nnc(-c3ccco3)o2)c(C)n1CC1COc2ccccc2O1 (stereo not drawn),393,0% (inactive),15.2% (inactive),90.2,-115% (inactive),105,-0.516 (inactive),-2.2e-05 (inactive),0.00446 (inactive),9.81% (inactive),3.57% (inactive)
CC1(C)NC(=O)N(CN2C(=O)NC(C)(C)C2=O)C1=O,579,-7.9% (inactive),-22.5% (inactive),114,28.8% (inactive),110,-0.415 (inactive),-3.4e-05 (inactive),0.00531 (inactive),7.1% (inactive),9.34% (inactive)
O=C(CSc1nnc(-c2ccccc2)o1)N1CCN(c2ccccc2)CC1,220,12.5% (inactive),-9.2% (inactive),88.7,-98.1% (inactive),105,-0.406 (inactive),-3.6e-05 (inactive),0.0062 (inactive),5.38% (inactive),2.42% (inactive)
O=C(Nc1nnc(-c2ccc(Cl)cc2)o1)C1CCCCC1,673,1.8% (inactive),18.6% (inactive),96.8,-21.5% (inactive),115,-0.443 (inactive),-6.8e-05 (inactive),0.00624 (inactive),6.6% (inactive),3.98% (inactive)
Cc1cc2ccccc2c(=O)n1CC(=O)Nc1ccc2c(c1)OCO2,455,0% (inactive),-12.3% (inactive),108,-85.2% (inactive),109,-0.48 (inactive),-2.6e-05 (inactive),0.00487 (inactive),2.31% (inactive),23.9% (inactive)
COc1ccc(Cn2nnnc2C(c2ccccn2)N2CCN(c3cc(Cl)ccc3C)CC2)cc1 (stereo not drawn),669,-8% (inactive),2.5% (inactive),112,-18.4% (inactive),104,-0.217 (inactive),-1.3e-05 (inactive),0.00703 (inactive),21.3% (inactive),37.4% (inactive)
COc1ccc(S(=O)(=O)Nc2ccccc2OC)cc1C,471,-3.3% (inactive),0.3% (inactive),96.5,-26.6% (inactive),110,-0.459 (inactive),1.9e-05 (inactive),0.00608 (inactive),16.7% (inactive),27.5% (inactive)
